According to PubChem BioAssay AID540335 (Broad Institute, 2011):
Hit rate of the full screen: of about 1,300 compounds, about 270 (21%) were called active.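 How the source made its calls: active means dose-dependent rise or fall in viability, either side of zero, with half-maximal concentration at or below a set limit; inconclusive means flat curve at 30 to 70% viability loss, or poor fit; inactive means flat within 30% either way, or potency beyond limit.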 Only a sample is shown. Where a call stands in place of a potency, no number is given. Potency and affinity values are given separately.

Experiment: proliferation inhibition in MITF-low A375 cells – cell-based, cherry-pick samples, set 2, counter-screen for MITF modulator project, dose response (AID 540335);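 further: A375 human melanoma cells which do not depend on MITF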
Conditions: CellTiter-Glo ATP luminescence, 24 h; series mostly up to 35 µM

SMILES | outcome
Cn1cccc1C(=O)NC(=O)COC(=O)c1ccc(S(C)(=O)=O)c([N+](=O)[O-])c1 | inactive
CS(=O)(=O)c1ccc(C(=O)OCC(=O)NCc2cccs2)cc1[N+](=O)[O-] | inactive
O=C(CCl)N1N=C(c2ccco2)CC1c1cccs1 (centres undefined) | inactive
CC(C)C(=O)N1CCN(c2ccc(NC(=O)c3ccc([N+](=O)[O-])o3)cc2Cl)CC1 | inactive
CCCCC[n+]1ccn(C2=C([O-])c3ccccc3C(=O)/C2=N\S(=O)(=O)c2ccccc2)c1 | inactive
O=C(Nc1ccc2c(c1)OCCO2)c1coc2ccccc2c1=O | inactive
COc1cc(CN2CCC(C(=O)NCCC(C)C)CC2)ccc1OCc1ccccc1 | inactive
COc1cc(CN2CCC(C(N)=O)CC2)ccc1OCc1ccccc1 | inactive
CCN1CCc2c(sc(NC(=O)c3ccc(S(=O)(=O)N4CCCC4)cc3)c2C(=O)NC)C1 | inactive
Cc1ccc(NC(=O)c2cc(N3C(=O)C=CC3=O)ccc2N2CCOCC2)cc1 | inactive
O=C(Nc1ccc(S(=O)(=O)NC2=NCCCCC2)cc1)c1ccc([N+](=O)[O-])s1 | inactive
Cc1ccc2nc(NC(=O)CCCC(=O)O)sc2c1 | inactive
Cc1ccc2sc(N(CCCN(C)C)C(=O)c3ccc(S(=O)(=O)N(C)C4CCCCC4)cc3)nc2c1C | inactive
COc1ccc(S(=O)(=O)N2CCCCC2)cc1NC(=O)c1ccc([N+](=O)[O-])o1 | inactive
Cn1c(SCC(=O)N/N=C/c2ccc([N+](=O)[O-])s2)nnc1-c1ccccc1 | inactive
CC(=O)OCCCNc1cc(Sc2ccc(Cl)cc2)c2nonc2c1[N+](=O)[O-] | inactive
CCN1CCCC1CNC(=O)c1ccc2c(c1)NC(=O)/C(=C\c1ccc(C)cc1)S2 (centres undefined) | inactive
O=C1Nc2cc(C(=O)NCCN3CCCCCC3)ccc2S/C1=C\c1ccccc1 | inactive
COc1cccc(/C=C2/Sc3ccc(C(=O)NCCN4CCCC4)cc3NC2=O)c1 | inactive
CCN1CCCC1CNC(=O)c1ccc2c(c1)NC(=O)/C(=C\c1ccc(OC)c(OC)c1)S2 (centres undefined) | inactive
COC(=O)[C@@H]1C[C@]2(OC(=O)c3ccccc3)C=CC(=O)C[C@@H]2N1C(=O)OCc1ccccc1 | inactive
COc1ccccc1NS(=O)(=O)c1cccc(C(=O)N/N=C/c2ccc([N+](=O)[O-])o2)c1 | inactive

SMILES | outcome
Cc1ccccc1OCC(=O)N/N=C/c1ccc([N+](=O)[O-])o1 | inactive
O=C(COc1ccccc1)N/N=C/c1ccc([N+](=O)[O-])o1 | inactive
C=Cc1ncc(OC)c2c1[nH]c1ccccc12 | inactive
O=[N+]([O-])c1cccc2c(N3CCCC3)ccnc12 | inactive
CCN1CCN(c2ccc(NC(=O)c3ccc([N+](=O)[O-])o3)cc2Cl)CC1 | inactive
O=C(C[n+]1cccc2ccccc21)c1ccc([N+](=O)[O-])cc1 | inactive
Cc1cc(C)n(-c2ccc(C(=O)Nc3ccc(C)c(S(=O)(=O)N4CCOCC4)c3)cc2)n1 | inactive
CS(=O)(=O)c1nc(-c2ccc(F)cc2)cc(C(F)(F)F)n1 | inactive
CCOC(=O)c1ccc2c(c1)n(CC)c(/C=C/N(C)c1ccccc1)[n+]2CC | inactive
CCn1c(/C=C/N(C)c2ccccc2)[n+](CC)c2ccc(Cl)cc21 | inactive
Oc1cc(NCCN2CCOCC2)cc2cccnc12 | inactive
O=C(N/N=C/c1cc(Cl)ccc1O)c1ccncc1 | inactive
O=C(N/N=C\c1cc(Br)ccc1O)c1ccc(S(=O)(=O)N2CCCCC2)cc1 | inactive
O=C1c2cc(F)ccc2-n2c1nc1ccccc1c2=O | inactive
CCOC(=O)CSC1=NC(=O)/C(=C\c2ccc(Cl)cc2)S1 | inactive
O=C(N/N=C/c1ccc(F)cc1)c1c(O)c2ccccc2[nH]c1=O | inactive
O=C1/C(=C/c2ccccc2[N+](=O)[O-])COc2ccccc21 | inactive
Cc1ccc(-c2cn(-c3ccc(SC(F)F)cc3)c3[n+]2CCC3)cc1 | inactive
O=c1c(Cl)c2oc3ccccc3nc-2c2ccccc12 | inactive
COc1cccc(-c2nnc3n2N=C(C(C)(C)C)CS3)c1 | inactive
O=C(CCl)Nc1ccc(-c2ccccc2)cc1 | inactive
COc1ccc(S(=O)(=O)N(C(C)=O)c2ccc(OC(C)=O)c3ccccc23)cc1[N+](=O)[O-] | inactive

SMILES | outcome
CS(=O)(=O)c1ccc2nc(NC(=O)c3ccccc3)sc2c1 | inactive
CC1=C/C(=N\NC(=S)Nc2cccnc2)CC(C)(C)C1 | inactive
O=C(CCl)Nc1cccc(-c2cnc3ccccc3n2)c1 | inactive
Nc1nc2ccccc2n1/N=C/c1ccc([N+](=O)[O-])s1 | inactive
CC1CN(C(=O)CCC(=O)NCCCN2CCC(Cc3ccccc3)CC2)c2cc(Cl)ccc2O1 (centres undefined) | inactive
Clc1ccc(-c2c[n+](Cc3cccc(Cl)c3)c3n2CCC3)cc1 | inactive
COc1ccc(C(=O)NCCSc2ccccc2C)cc1 | inactive
COc1ccc(/C=C2\Sc3ccc(C(=O)NCCN4CCCCCC4)cc3N(C)C2=O)cc1 | inactive
Nc1c(N(CCC2=CCCCC2)C(=O)COc2ccc([N+](=O)[O-])cc2)c(=O)[nH]c(=O)n1Cc1ccccc1 | inactive
CN1CCN(c2ccc(NC(=O)c3ccc([N+](=O)[O-])o3)cc2Cl)CC1 | inactive
CN1CCN(c2ccccc2NC(=O)c2ccc([N+](=O)[O-])o2)CC1 | inactive
CC(=O)SC(C[N+](=O)[O-])c1cn(C(C)=O)c2ccccc12 (centres undefined) | inactive
CC(C)(C)C(=O)Cn1ncc(Cl)c(Cl)c1=O | inactive
C=C1C(=O)O[C@@]23[C@H]1CC[C@@H](C)[C@@H]2CC[C@@]1(C)O[C@@H]31 | inactive
CCCC(=O)N1CCN(c2ccc(NC(=O)c3ccc([N+](=O)[O-])o3)cc2)CC1 | inactive
CCN(CC)CCNC(=O)c1ccc(NC(=O)c2cccc(S(=O)(=O)N3c4ccccc4CC3C)c2)cc1 (centres undefined) | inactive
O=C(/C=C/c1ccc(Cl)c([N+](=O)[O-])c1)c1ccc(O)cc1 | inactive
O=C(Nc1ccc(N2CCN(C(=O)c3ccc(Cl)cc3)CC2)cc1)c1ccc([N+](=O)[O-])o1 | inactive
O=C(N/N=C/c1ccc([N+](=O)[O-])s1)c1ccccc1Br | inactive
COc1cc(NC(=O)c2ccc([N+](=O)[O-])o2)ccc1NC(=O)c1cccs1 | inactive
